Among the data in PubChem BioAssay AID777 (Sanford-Burnham Center for Chemical Genomics, 2007) are inhibition values, retold here.

The whole screen tested about 96,000 compounds, of which about 19,000 (20%) were called active. The list is a sample of the results. A number with no mark means an inactive call.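 Rule for the calls: active = blocking of liver enzyme CYP2C9 beyond about 50% at 5 µM (limit read from the data); inactive = the rest.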

The target of the assay is Cytochrome P450 2C9 (Homo sapiens) (UniProt P11712). Kind of assay: blockers of cytochrome P450 2C9 activity – biochemical, luminescence, ADME assay, primary screen (AID 777). The settings on record: CYP2C9 Supersomes, luciferin-H conversion, at 5 µM, stronger effect = higher value.
Sequence of Cytochrome P450 2C9 (Homo sapiens) (P11712 whole entry, looked up): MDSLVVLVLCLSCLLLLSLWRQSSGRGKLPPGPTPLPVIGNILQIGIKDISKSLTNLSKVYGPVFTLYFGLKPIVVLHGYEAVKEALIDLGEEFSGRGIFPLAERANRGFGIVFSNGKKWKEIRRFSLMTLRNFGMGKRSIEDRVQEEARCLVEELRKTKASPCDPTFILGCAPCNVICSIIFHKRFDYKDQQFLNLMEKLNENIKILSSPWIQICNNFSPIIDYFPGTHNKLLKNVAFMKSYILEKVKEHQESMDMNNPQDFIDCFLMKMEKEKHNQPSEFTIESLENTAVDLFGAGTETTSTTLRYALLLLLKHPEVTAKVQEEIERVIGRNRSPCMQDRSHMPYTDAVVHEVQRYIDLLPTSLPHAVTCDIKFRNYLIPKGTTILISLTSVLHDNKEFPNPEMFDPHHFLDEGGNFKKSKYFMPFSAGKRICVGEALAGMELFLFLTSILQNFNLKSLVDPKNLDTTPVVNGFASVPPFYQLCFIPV
The term inhibition denotes the relative decrease from the control value, in per cent. With `CN(C)Cc1c(O)ccc2occ(C(O)c3ccccc3)c12` (stereo not given), the inhibition is -6.6%. `NC(=O)C1(N2CCCCC2)CCN(C(=S)Nc2ccc(Cl)cc2)CC1`: the inhibition was 20.5%.

Turning to `COc1ccc(OC)c(NC(=O)CSc2nc3cccnc3n2C)c1`, the inhibition was 7.6%.

For `CC12CCC(C(=O)N3CCN(c4ncccn4)CC3)(c3nc4ccccc4nc31)C2(C)C` (stereo not given), the inhibition was 51.5% (active). For `O=C(c1ccc(Cl)cc1)c1cnc(Nc2ccccc2)s1`, the inhibition was 21.7%. With `Cn1c(=NC(=O)C2CC2)sc2cc(F)cc(F)c21`, the inhibition is -15.8%.

`CC1CN(C(=O)c2ccc3c(c2)OCO3)OC(c2ccccc2)O1` (stereo not given): the inhibition is 35%. On to `CCCCCCC(=O)Nc1nc(C)c(-c2csc(Nc3cccc(OC)c3)n2)s1`, for which the inhibition is 19.4%. For the compound `CC(=O)c1c(N2CCOCC2)nc(=S)n(Cc2ccccc2)c1C`, the inhibition is 12.5%. As to `O=C1c2ccncc2C(=O)N1C1CCCCC1`, the inhibition was 12.5%.

Consider `COC(=O)c1sc(=S)n(-c2ccccc2)c1N`, for which the inhibition is 3.7%. Then `CCCc1cc(=O)[nH]c(SCC(=O)c2cc(C)n(CCC)c2C)n1`, with 5.3%. For `O=C(NC1CCCCC1)C1CCCN(S(=O)(=O)c2cccs2)C1` (stereo not given), the inhibition is 68.3% (active). On to `COc1ccc(Cn2cccc(NC(=O)Nc3ccc(C#N)cc3)c2=O)cc1`, for which the inhibition was 14.3%.

For `COC(=O)c1nc(NC(=O)c2ccccc2)n[nH]1`, the inhibition was 0.3%.

With `CCOC(=O)C1=C(C)Nc2sc(C(=O)c3ccc(Br)cc3)c(N)c2C1c1ccc(C(=O)OC)cc1` (stereo not given), the inhibition is 91.9% (active). As for `O=C(Nc1nc2cc3c(cc2s1)OCCO3)c1cccc(S(=O)(=O)N2CCOCC2)c1`, the inhibition was 50.9% (active). As to `FC(F)(F)c1cc(-c2cccs2)nc(NCc2ccco2)n1`, the inhibition was 60.7% (active). As for `COCCNC(=O)Cn1cc2c(n1)CCCCC2`, the inhibition was 1.8%. For `c1ccc(CSc2nnc(-c3ccco3)c(-c3ccco3)n2)cc1`, the inhibition was 72.9% (active). To `COc1ccccc1N1CCN(CCCCOc2ccc(F)cc2)CC1` belongs 12%; to `O=C(CNC(=O)c1cc2c(s1)CCC2)Nc1ccccc1Br`, 30%. Then `O=C(CSc1nnc(-c2cccnc2)n1Cc1ccco1)c1ccc(Cl)c(Cl)c1`, with 81.6% (active); and `CCOc1cc(C)c(Cl)cc1S(=O)(=O)n1nnc2ccccc21`, with 39.1%. As to `O=C(NCc1ccco1)c1cnn2c(C(F)(F)F)cc(-c3ccco3)nc12`, the inhibition is 17.5%. Turning to `O=C(Nc1cnn(Cc2ccc(Cl)cc2)c1)C1CCCC1`, the inhibition is 56.1% (active). `Cc1cc(NS(=O)(=O)c2ccccc2)no1`: the inhibition is 12.3%.

Take `COc1ccccc1Cc1nc(-c2ccc(C)cc2)no1`: the inhibition is 7.1%. Consider `CCc1ccc2c(c1)cc(CN(C(=S)Nc1ccccc1Cl)C1CC1)c1nnnn12`, for which the inhibition is -11.3%. For `COc1ccc(N2CCN(C(=O)CNC(=O)c3ccc(C(C)(C)C)cc3)CC2)cc1`, the inhibition is 22.1%. Turning to `CCOC(=O)C1CCN(C(=O)C2CCN(S(=O)(=O)N3CCCC3)CC2)CC1`, the inhibition is 20.7%. Regarding `COc1ccc(N(CC(=O)N/N=C/c2cccc3c2OCCO3)S(=O)(=O)c2ccc(NC(C)=O)cc2)cc1`, the inhibition was 76.1% (active). Then `O=C1CCCC(O)=C1C=NCCc1ccccc1`, with 6.6%; and `CC(C)CCNC(=O)C1CCCN(S(=O)(=O)c2ccc(F)cc2)C1` (stereo not given), with -10.8%.

`COc1ccc(C(=O)CN2C(=O)NC(C)(c3ccc(C)cc3)C2=O)cc1OC` (stereo not given): the inhibition was 17.2%. In the case of `COc1ccc(C(=S)Nc2ccccc2)cc1`, the inhibition was 15%.

Regarding `CCC(=O)NC(=Nc1nc2ccccc2s1)NC(=O)CC`, the inhibition was -88.9%. Then `CCn1c(COc2cccc(OC)c2)nnc1SCC(=O)N1CCOCC1`, with 15.4%; and `CCCOc1ccc(N2CC(C(=O)Nc3ccccn3)CC2=O)cc1` (stereo not given), with 8.9%.

Regarding `COCCn1nnnc1C(c1ccccc1Cl)N1CCN(c2ccccc2OC)CC1` (stereo not given), the inhibition is 39.5%. Consider `CCCc1nc2sc3c(c2c(=O)n1NC(=O)CCCl)CCCC3`, for which the inhibition is 85% (active). In the case of `CN(C)c1ccc(NC(=O)c2ccncc2)c2ccccc12`, the inhibition is 43.9%. Take `CCc1nnc(NC(=O)CSc2nnc(-c3ccncc3)n2Cc2ccccc2)s1`: the inhibition was 26.1%. `CC1=CC(C)(C)N(C(=O)CSc2nccn2C)c2cc(C)ccc21`: the inhibition was 61.4% (active). `Fc1ccc(-c2ccc(-c3nn4c(-c5ccco5)nnc4s3)o2)cc1`: the inhibition was 7.3%.

`Cn1c(=O)cc(OCCCC(=O)N2CCN(c3ccccn3)CC2)c2ccccc21`: the inhibition was 30.3%. Then `O=C(CN1CCOCC1)Nc1cc(Cl)ccc1Cl`, with -138%; and `CC1=C(C)CC2C(=O)N(c3cccc4ccccc34)C(=O)C2C1` (stereo not given), with 72.9% (active); and `CCOC(=O)CC1=CC(=O)Nc2ccccc2N1`, with 7.1%. As to `CSc1nc2ccccc2cc1/C=C(\C#N)c1ccc(Cl)cc1Cl`, the inhibition was 7.6%. In the case of `Cc1ccc2nc3n(c(=O)c2c1)CCC3`, the inhibition is 21%. As for `CCN(CC)C(=O)CSc1nc2ccccc2n1CC(=O)N1CCN(c2ccccc2OC)CC1`, the inhibition was 51.4% (active). To `CCOc1ccc(NC(=O)N(CC(C)C)CC(C)C)cc1` belongs 6.8%. Consider `CCOC(=O)C1CN(S(=O)(=O)c2ccc(F)cc2)C1`, for which the inhibition is 8.2%. As for `COC(=O)c1cc(C(=O)CSc2nc(C)cc(C)n2)ccc1O`, the inhibition was 6%. As for `COc1ccccc1CNS(=O)(=O)c1ccc(C)cc1`, the inhibition is -159%. For `Cc1nc2ccc(C(=O)N3CCSCC3)cc2s1`, the inhibition was 0.6%. Take `O=C(Nc1ccc(F)c(Cl)c1)C1CCN(S(=O)(=O)c2cccnc2)CC1`: the inhibition was 9.3%. Turning to `C=CCSc1nc2ccccc2[nH]1`, the inhibition is -21%.

For `CSCCC1NC2(C(=O)Nc3ccc(Cl)cc32)[C@@H]2C(=O)N(C3CCCC3)C(=O)[C@H]12` (stereo not given in full), the inhibition was 76.1% (active). For `C=CCOC(=O)C1=C(C)OC(N)=C(C#N)C1c1ccc(F)cc1` (stereo not given), the inhibition was 44.5%. As for `NC(=O)C1(N2CCCCC2)CCN(C2CC(=O)N(Cc3ccc(N4CCCC4=O)cc3)C2=O)CC1` (stereo not given), the inhibition is 50.1% (active). For `Cn1c(=O)n(C)c2cc(C(=O)Nc3ccc4c(c3)OCO4)ccc21`, the inhibition is -11.4%. `Cc1cc(C(=O)OCC(=O)c2c(N)n(C)c(=O)n(C)c2=O)c(C)o1`: the inhibition was 15.9%. With `CCCS(=O)(=O)Nc1c(C(=O)O)[nH]c2ccccc12`, the inhibition was 33.7%. With `CCOc1ccccc1-n1c(SCC(=O)N2CCCC2)nnc1-c1ccoc1C`, the inhibition was 8.8%.

`COc1cc(OC)c(/C=N/NC(=O)c2ccc([N+](=O)[O-])cc2)cc1Br`: the inhibition is 1.8%. With `COc1ccc(-c2nnc(SCC(=O)NC3CCCCC3)o2)cc1OC`, the inhibition was 7%.

As for `COC(=O)Nc1ncc(CN2CCCCC2)s1`, the inhibition is 3.8%. Consider `CCn1c(SC)nc(O)c(C(c2ccc(OC)c(O)c2)c2c(O)nc(SC)n(CC)c2=O)c1=O`, for which the inhibition is 23.3%. In the case of `Cc1ccc(-n2ncc3c2ncn2nc(-c4ccco4)nc32)c(C)c1`, the inhibition was 0.2%. As to `CCOc1cc(/C=N/O)cc(Br)c1OC`, the inhibition was 17.9%.

Consider `CCCc1[nH]nc2c1C(c1ccc(Br)s1)C(C#N)=C(N)O2` (stereo not given), for which the inhibition was 33%. As to `CCOC(=O)CN(C(=O)CN1CCOCC1)c1ccc(Br)cc1`, the inhibition was 5.6%.

On to `N#CCCN1CCN(S(=O)(=O)c2ccc(S(=O)(=O)N3CCCC3)cc2)CC1`, for which the inhibition was 16.2%. Take `O=C(OCCO)c1cc(Cl)c(C(=O)OCCO)cc1Cl`: the inhibition is 48.4%. On to `Cn1c(=O)[nH]c(=O)c2c1nc(CN(Cc1ccccc1)Cc1ccccc1)n2CCN1CCOCC1`, for which the inhibition was 7.6%. Take `NC(=O)CCCC1=NS(=O)(=O)c2ccccc2N1`: the inhibition was 4.2%. Take `CC(C)(C)C(=O)CCN1C(=O)C2(OCCO2)c2ccccc21`: the inhibition is 7.8%. As to `CC(C)c1cc(C(=O)O)on1`, the inhibition was -15.7%. In the case of `COc1cccc(-c2cc3nc4c(c(N5CCC6(CC5)OCCO6)n3n2)CCCC4)c1`, the inhibition was 49.8%. For `O=C(c1ccccc1)c1cc(-c2ccccn2)c(N2CCOCC2)s1`, the inhibition was 25%. Regarding `Cc1ccn2cc(-c3nonc3C)cc2c1`, the inhibition was 15.3%. With `CC(C)CC(=O)N/C(N)=N/c1nc2ccccc2s1`, the inhibition was 27.6%. Regarding `CS(=O)(=O)N(CC(=O)NCc1ccco1)c1ccc2c(c1)OCO2`, the inhibition is 2.2%. With `CCCn1c(SCC(=O)c2ccc3c(c2)OCCO3)nnc1C(C)C`, the inhibition is 7.1%. As for `CC(C)C(C(=O)NC1CCCCC1)N(CC1CCCO1)C(=O)CNS(=O)(=O)c1ccc(F)cc1` (stereo not given), the inhibition was -3.2%. Then `Cc1ccccc1NC(=O)C(C)c1ccc(-c2ccccc2)c(F)c1` (stereo not given), with 67.2% (active). As to `Cc1nnc(N(Cc2ccco2)C(=O)c2ccno2)s1`, the inhibition is 11.2%. Consider `Cc1cc(=O)n2nc(N3CCCC(C(=O)NCCC4=CCCCC4)C3)sc2n1` (stereo not given), for which the inhibition is 61.7% (active). For `Cn1c(=O)c2c(nc(NCCc3ccccc3)n2Cc2ccccc2)n(C)c1=O`, the inhibition is 5.6%.

As to `CC(C)CCSc1ncnc2c1oc1nc3c(cc12)COC(C)(C)C3`, the inhibition is 55.7% (active). Then `Cc1nc2ccc(S(=O)(=O)NCC(=O)NCCN3CCCCC3C)cc2s1` (stereo not given), with 8.5%; and `COCCn1c(SCc2nc3cc(OC)c(OC)cc3c(=O)[nH]2)nnc1-c1ccncc1`, with -18.5%; and `C=CCNC(=S)NNc1ncnc2sc3c(c12)CC(C)(C)OC3`, with 19.6%. To `C=CCNC(=O)c1csc(-c2ccccc2)n1` belongs 35.2%; to `C=CCN(c1ccc(C(N)=O)cc1)S(C)(=O)=O`, -10.7%; to `CC1(C)CCCC2=C1CC1C(=O)N(c3ccccc3)C(=O)C1C2` (stereo not given), 90.7% (active). Turning to `O=c1c2[nH]c3ccc(Cl)cc3c2ncn1Cc1ccccn1`, the inhibition was 17.6%. Take `Cc1ccc(S(=O)(=O)n2nc(OC(=O)C(C)(C)C)cc2N)cc1`: the inhibition is 50.4% (active).
